Consider 17 compounds from paper PMC5540273 (PLoS ONE, 2017).

Test systems include NEK3; NEK4; NEK5; NEK6; NEK7; NEK9; NLK.
Common to all, as to details: concentration: 1 μM, replicates: in singlicate; n = 1
Another assay deals with T1, NIK.
T1 construct: gene MAP3K14

For the next assay, the system named is T2, NIM1.
T2 construct: gene MGC42105

A further assay deals with T3, OSR1.
T3 construct: gene OXSR1
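Note: KINOMEscan kinase panel screen.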

In the case of `Nc1nc(-c2ccc3c(N)n[nH]c3c2)cc(N2CCCCC2)n1` [GSK2228768], the “%Inh” value was found to be 0% in the assay on NEK3; 3% with NEK4; 4% in the assay on NEK5; 0% in the assay on NEK6; 0% in the assay on NEK7; 0% with NEK9. Also, the “%Inh” value is on record as 0% in the assay with NIK, 0% in the assay on NIM1, 0% in the assay with NLK and 7% with OSR1.

As to `Cn1cc(-c2ccc3c(c2)CCN3C(=O)Cc2cccc(C(F)(F)F)c2)c2c(N)ncnc21` [GSK2606414], the “%Inh” value amounted to 0% with NEK3; 7% in the assay on NEK4; 0% with NEK5; 0% in the assay with NEK6; 11% in the assay with NEK7; 8% in the assay on NEK9. Moreover, the “%Inh” value in the assay with NIK was determined as 0%; in the assay with NIM1, 5%; with NLK, 0%; with OSR1, 12%.

As for `O=c1cc(N2CCOCC2)nc2n(Cc3cccc(Cl)c3)ccn12` [GSK2296823], the “%Inh” value with NEK3 is listed as 3%; in the assay on NEK4 it was 16%; with NEK5 it was 2%; in the assay with NEK6 it was 0%; with NEK7, 2%; in the assay with NEK9, 3%. For the same compound, the “%Inh” value came to 13% with NIK, 0% with NIM1, 0% in the assay on NLK and 7% in the assay with OSR1.

In the case of `Nc1nc(-c2cccnc2)c(-c2ccnc3ccccc23)s1` [GW684083], the “%Inh” value in the assay with NEK3 was found to be 2%; with NEK4, 20%; with NEK5, 0%; with NEK6 it was 0%; with NEK7, 0%; with NEK9 it was 4%. Moreover, the “%Inh” value in the assay with NIK stood at 29%; with NIM1, 66%; in the assay on NLK, 9%; in the assay with OSR1, 11%.

In the case of `CS(=O)(=O)CCNCc1nc(-c2ccc3ncnc(Nc4ccc(OCc5cccc(F)c5)c(Cl)c4)c3c2)cs1.Cl` [GW583340], the “%Inh” value in the assay on NEK3 was 3%; with NEK4 it was 0%; in the assay on NEK5 it was 6%; with NEK6, 0%; in the assay with NEK7 it was 0%; in the assay on NEK9 it was 11%. Moreover, the “%Inh” value in the assay with NIK is on record as 0%; with NIM1 it was 6%; in the assay on NLK, 0%; in the assay on OSR1 it was 0%.

In the case of `C[C@H]1CC[C@@H](C(=O)Nc2ccccc2)CN1c1cc(-c2ccc3c(N)n[nH]c3c2)nc(N)n1` [GSK2283293], the “%Inh” value turned out to be 1% in the assay with NEK3; 1% in the assay on NEK4; 0% with NEK5; 0% in the assay with NEK6; 0% in the assay with NEK7; 7% in the assay with NEK9. In addition, the “%Inh” value is on record as 0% in the assay with NIK, 12% in the assay with NIM1, 0% with NLK and 11% in the assay with OSR1.

Take `CNc1nccc(-c2c(-c3ccc(F)cc3)ncn2C2CCN(C)CC2)n1` [SB-222903]: the “%Inh” value is 17% in the assay on NEK3; 0% in the assay with NEK4; 0% in the assay on NEK5; 0% with NEK6; 0% in the assay with NEK7; 0% in the assay with NEK9. Besides, the “%Inh” value stood at 31% with NIK, 0% in the assay on NIM1, 83% with NLK and 0% in the assay with OSR1.

Take `O=C(Nc1ccccc1F)NC1CCN(c2ccnc(Nc3ccc(F)cc3)n2)C1` (centres unmarked) [GSK1379722]: the “%Inh” value was 4% in the assay on NEK3; 9% in the assay with NEK4; 12% in the assay with NEK5; 0% in the assay with NEK6; 0% in the assay with NEK7; 0% with NEK9. In addition, the “%Inh” value in the assay on NIK amounted to 14%; in the assay with NIM1 it was 15%; in the assay with NLK, 17%; in the assay with OSR1 it was 0%.

For the compound `CCC(CC)(CC)n1cnc2c(N)ncnc21` [SKF-97620], the “%Inh” value in the assay with NEK3 came out at 23%; in the assay with NEK4, 0%; in the assay on NEK5, 0%; in the assay with NEK6, 0%; in the assay on NEK7, 0%; in the assay with NEK9, 0%. Further, the “%Inh” value came out at 0% in the assay on NIK, 28% in the assay with NIM1, 17% in the assay on NLK and 19% in the assay on OSR1.

As for `Oc1ccc2ncnc(Nc3ccc(OCc4ccccc4)cc3)c2c1` [GI262866], the “%Inh” value is reported as 0% in the assay with NEK3; 0% in the assay on NEK4; 7% in the assay with NEK5; 0% in the assay with NEK6; 1% in the assay on NEK7; 10% in the assay with NEK9. The “%Inh” value in the assay with NIK stood at 8%; in the assay with NIM1, 7%; in the assay on NLK it was 7%; in the assay on OSR1, 0%.

As to `NC(=O)c1sc(-n2cnc3ccccc32)cc1OCc1ccccc1F` [GSK1024306], the “%Inh” value with NEK3, with NEK4, in the assay on NEK5, in the assay on NEK6, in the assay on NEK7 and in the assay on NEK9 was 0% in each case. Besides, the “%Inh” value in the assay with NIK amounted to 0%; with NIM1, 20%; with NLK, 1%; with OSR1 it was 1%.

As for `CC(C)(C)c1ccc(-n2cnc3c(N)ncnc32)cc1` [SKF-97263], the “%Inh” value is 0% with NEK3; 19% in the assay on NEK4; 10% in the assay on NEK5; 0% in the assay on NEK6; 16% in the assay on NEK7; 14% in the assay on NEK9. Moreover, the “%Inh” value with NIK is recorded as 0%; in the assay with NIM1 it was 9%; in the assay with NLK, 26%; with OSR1, 16%.

Consider `c1ccc(-c2ccc3c(-c4ccnc(Nc5ccc6c(c5)OCCO6)n4)cnn3n2)cc1` [GW818941], for which the “%Inh” value is 0% in the assay with NEK3; 4% in the assay on NEK4; 14% in the assay with NEK5; 15% in the assay on NEK6; 43% in the assay with NEK7; 27% with NEK9. For the same compound, the “%Inh” value was 10% in the assay with NIK, 7% with NIM1, 17% in the assay on NLK and 0% in the assay on OSR1.

For the compound `Fc1cccc(COc2ccc(Nc3ncnc4nn5ccccc5c34)cc2Cl)c1` [GW689066], the “%Inh” value came out at 0% in the assay on NEK3; 0% in the assay on NEK4; 0% in the assay on NEK5; 0% in the assay on NEK6; 0% in the assay on NEK7; 4% with NEK9. The “%Inh” value came out at 0% with NIK, 13% with NIM1, 7% in the assay with NLK and 3% in the assay with OSR1.

`Nc1n[nH]c2nnc(-c3ccccc3)cc12` [SB-517389]: the “%Inh” value in the assay with NEK3 was 29%; in the assay with NEK4, 21%; in the assay with NEK5, 27%; in the assay with NEK6 it was 0%; in the assay with NEK7, 0%; with NEK9, 7%. Also, the “%Inh” value in the assay with NIK is 0%; in the assay with NIM1 it was 15%; with NLK, 36%; in the assay with OSR1 it was 0%.

As for `COC(=O)c1c(-c2ccccc2)c2cc(Cl)ccc2c(=O)n1Cc1ccc(S(C)(=O)=O)cc1`, the “%Inh” value is recorded as 4% in the assay with NEK3; 0% with NEK4; 0% with NEK5; 2% in the assay on NEK6; 0% with NEK7; 0% in the assay on NEK9. Besides, the “%Inh” value in the assay on NIK, in the assay on NIM1, in the assay with NLK and in the assay on OSR1 was 0% each time.

As for `Cn1ccc2ncnc(Nc3ccc(Oc4cccc(Cl)c4)c(Cl)c3)c21`, the “%Inh” value with NEK3 turned out to be 26%; in the assay on NEK4 it was 11%; in the assay with NEK5, 0%; with NEK6 it was 25%; in the assay on NEK7, 4%; with NEK9, 17%. Further, the “%Inh” value in the assay on NIK is on record as 0%; in the assay on NIM1, 0%; in the assay on NLK it was 0%; with OSR1 it was 15%.
